Test results from the supplement of paper PMC11001985.
Unmarked numbers belong to inactive results.

Chain of UniProt P41221 (P41221 whole entry): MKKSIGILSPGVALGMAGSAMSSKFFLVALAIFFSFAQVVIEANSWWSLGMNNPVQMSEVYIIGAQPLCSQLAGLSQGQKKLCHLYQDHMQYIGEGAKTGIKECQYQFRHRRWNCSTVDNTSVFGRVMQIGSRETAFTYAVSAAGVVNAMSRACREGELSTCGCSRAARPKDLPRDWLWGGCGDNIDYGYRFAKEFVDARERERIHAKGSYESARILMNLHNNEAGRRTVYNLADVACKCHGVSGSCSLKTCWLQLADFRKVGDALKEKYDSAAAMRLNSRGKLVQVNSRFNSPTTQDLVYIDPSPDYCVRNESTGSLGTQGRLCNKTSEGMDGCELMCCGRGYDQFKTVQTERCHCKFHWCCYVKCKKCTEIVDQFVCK
Chain of UniProt Q04721 (Q04721 whole entry): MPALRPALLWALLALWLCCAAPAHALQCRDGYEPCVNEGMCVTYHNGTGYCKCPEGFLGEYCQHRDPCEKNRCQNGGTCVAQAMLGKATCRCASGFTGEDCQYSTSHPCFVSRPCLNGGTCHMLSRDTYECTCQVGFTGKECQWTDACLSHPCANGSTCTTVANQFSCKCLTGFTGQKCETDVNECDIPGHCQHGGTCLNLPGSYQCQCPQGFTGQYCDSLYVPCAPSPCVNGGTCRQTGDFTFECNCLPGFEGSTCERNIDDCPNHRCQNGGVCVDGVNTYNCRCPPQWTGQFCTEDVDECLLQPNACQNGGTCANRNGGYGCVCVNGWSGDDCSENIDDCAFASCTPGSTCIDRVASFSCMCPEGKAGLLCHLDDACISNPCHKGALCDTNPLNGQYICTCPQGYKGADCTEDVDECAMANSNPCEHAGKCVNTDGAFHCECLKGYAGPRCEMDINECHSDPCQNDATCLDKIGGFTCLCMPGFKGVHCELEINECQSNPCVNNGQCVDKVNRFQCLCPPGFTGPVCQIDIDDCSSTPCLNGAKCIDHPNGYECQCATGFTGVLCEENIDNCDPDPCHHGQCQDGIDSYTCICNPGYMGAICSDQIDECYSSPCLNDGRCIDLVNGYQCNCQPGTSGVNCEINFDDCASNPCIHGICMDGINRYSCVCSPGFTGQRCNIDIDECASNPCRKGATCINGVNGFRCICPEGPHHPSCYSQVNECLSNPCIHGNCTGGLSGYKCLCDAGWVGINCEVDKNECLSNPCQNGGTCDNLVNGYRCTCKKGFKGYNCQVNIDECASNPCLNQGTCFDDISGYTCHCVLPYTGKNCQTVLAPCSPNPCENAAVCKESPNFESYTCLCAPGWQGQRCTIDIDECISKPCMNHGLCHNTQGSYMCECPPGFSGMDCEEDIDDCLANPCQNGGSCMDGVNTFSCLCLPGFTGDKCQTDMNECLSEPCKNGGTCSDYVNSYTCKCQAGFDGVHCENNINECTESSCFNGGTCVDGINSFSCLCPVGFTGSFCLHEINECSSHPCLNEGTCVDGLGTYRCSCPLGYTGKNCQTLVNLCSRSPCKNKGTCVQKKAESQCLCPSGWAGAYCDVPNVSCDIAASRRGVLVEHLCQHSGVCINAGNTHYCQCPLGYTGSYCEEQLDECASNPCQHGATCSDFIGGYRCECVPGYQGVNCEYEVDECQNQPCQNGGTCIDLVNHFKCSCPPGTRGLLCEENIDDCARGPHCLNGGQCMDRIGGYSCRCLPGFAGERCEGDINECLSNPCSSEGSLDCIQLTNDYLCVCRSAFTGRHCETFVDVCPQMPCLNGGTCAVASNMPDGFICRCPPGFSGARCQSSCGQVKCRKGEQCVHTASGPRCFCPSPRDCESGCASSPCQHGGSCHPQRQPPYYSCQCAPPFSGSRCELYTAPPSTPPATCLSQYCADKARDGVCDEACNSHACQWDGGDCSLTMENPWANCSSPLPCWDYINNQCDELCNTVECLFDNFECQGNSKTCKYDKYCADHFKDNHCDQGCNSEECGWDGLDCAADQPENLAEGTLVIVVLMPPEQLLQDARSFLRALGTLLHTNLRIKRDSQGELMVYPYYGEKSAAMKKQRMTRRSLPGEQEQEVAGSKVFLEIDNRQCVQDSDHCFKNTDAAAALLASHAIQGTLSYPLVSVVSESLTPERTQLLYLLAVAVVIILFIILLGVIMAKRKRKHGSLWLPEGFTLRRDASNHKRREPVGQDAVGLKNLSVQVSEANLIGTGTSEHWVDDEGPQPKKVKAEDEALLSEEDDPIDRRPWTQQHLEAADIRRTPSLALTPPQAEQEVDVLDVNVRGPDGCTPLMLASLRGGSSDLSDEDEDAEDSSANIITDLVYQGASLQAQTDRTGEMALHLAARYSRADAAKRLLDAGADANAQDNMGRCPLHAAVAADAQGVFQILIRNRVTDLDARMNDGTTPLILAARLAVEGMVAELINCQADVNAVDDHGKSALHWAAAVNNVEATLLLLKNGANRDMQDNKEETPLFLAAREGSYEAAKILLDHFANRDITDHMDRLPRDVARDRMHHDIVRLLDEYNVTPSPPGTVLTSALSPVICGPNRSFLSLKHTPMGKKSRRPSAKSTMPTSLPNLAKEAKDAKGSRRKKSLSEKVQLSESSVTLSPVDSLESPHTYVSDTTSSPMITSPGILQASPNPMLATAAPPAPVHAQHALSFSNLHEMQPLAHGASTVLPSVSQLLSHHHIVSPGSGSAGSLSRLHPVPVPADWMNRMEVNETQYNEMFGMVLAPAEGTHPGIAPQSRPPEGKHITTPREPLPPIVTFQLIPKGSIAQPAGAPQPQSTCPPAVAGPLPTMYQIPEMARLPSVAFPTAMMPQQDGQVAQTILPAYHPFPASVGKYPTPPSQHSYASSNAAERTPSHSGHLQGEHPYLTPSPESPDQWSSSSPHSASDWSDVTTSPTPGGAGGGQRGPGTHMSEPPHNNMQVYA
Chain of UniProt Q02818 (Q02818 whole entry): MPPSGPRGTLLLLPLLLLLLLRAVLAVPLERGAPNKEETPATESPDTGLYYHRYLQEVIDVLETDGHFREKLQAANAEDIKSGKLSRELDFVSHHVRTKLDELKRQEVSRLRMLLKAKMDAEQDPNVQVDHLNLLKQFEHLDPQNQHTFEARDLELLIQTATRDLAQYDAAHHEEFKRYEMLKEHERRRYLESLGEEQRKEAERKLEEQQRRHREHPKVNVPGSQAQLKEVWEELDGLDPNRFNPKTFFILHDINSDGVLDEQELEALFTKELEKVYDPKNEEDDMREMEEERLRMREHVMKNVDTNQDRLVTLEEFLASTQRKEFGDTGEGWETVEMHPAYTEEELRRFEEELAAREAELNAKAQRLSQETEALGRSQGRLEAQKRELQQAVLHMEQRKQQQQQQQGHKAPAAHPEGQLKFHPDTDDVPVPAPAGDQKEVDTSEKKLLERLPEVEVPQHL
Chain of UniProt Q92854 (Q92854 whole entry): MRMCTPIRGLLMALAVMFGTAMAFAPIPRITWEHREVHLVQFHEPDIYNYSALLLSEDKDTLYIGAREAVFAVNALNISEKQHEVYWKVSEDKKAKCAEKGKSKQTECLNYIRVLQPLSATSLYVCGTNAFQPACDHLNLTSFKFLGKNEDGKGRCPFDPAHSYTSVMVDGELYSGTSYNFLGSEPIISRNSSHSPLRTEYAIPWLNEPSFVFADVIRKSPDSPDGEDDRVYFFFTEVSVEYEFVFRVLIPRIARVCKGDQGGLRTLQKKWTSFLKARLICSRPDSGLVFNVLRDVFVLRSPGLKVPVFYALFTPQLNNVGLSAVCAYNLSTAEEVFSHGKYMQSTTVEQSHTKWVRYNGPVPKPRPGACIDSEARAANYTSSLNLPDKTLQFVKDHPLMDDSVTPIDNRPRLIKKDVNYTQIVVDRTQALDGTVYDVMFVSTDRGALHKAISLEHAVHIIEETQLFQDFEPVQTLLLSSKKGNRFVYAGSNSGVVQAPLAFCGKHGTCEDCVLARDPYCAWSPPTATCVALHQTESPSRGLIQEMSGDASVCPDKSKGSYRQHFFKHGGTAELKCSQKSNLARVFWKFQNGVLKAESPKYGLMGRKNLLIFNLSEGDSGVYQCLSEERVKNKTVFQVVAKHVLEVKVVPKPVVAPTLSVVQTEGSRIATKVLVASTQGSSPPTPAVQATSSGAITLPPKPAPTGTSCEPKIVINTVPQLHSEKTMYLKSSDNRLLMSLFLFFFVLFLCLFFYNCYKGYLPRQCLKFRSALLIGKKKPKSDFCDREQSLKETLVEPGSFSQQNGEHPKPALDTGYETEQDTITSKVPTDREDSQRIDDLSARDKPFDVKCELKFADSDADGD
Chain of UniProt Q04446 (Q04446 whole entry): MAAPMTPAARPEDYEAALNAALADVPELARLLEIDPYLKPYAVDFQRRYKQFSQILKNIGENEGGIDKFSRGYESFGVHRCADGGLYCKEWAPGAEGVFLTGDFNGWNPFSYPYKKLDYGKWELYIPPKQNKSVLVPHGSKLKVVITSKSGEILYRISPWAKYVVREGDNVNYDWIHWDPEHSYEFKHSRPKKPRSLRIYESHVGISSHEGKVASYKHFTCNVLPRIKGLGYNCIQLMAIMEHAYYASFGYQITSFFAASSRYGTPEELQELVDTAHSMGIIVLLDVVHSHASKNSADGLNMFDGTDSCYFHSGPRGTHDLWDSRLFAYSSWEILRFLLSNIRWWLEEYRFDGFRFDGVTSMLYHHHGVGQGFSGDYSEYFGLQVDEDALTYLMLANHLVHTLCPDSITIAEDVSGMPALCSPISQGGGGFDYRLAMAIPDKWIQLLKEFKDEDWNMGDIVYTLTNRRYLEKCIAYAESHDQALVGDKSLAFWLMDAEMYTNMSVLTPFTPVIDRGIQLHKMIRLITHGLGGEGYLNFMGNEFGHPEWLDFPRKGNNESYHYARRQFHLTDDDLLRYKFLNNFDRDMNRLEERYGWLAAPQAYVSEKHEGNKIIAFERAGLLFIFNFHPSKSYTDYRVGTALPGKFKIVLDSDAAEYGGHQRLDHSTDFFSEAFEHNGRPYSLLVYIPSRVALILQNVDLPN
Chain of UniProt P61769 (P61769 whole entry): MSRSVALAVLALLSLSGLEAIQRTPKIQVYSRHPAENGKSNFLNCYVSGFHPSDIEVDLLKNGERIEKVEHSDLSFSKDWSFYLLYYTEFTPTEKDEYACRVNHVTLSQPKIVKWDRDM

The targets below were run with C#CCNC(=O)CCSSCCC(=O)NCCc1ccc(C=O)c(C=O)c1 (assay: lysine labeling ratio R10:1 (500 µM / 50 µM probe), SILAC-ABPP in living cells; higher = lower intrinsic lysine reactivity toward the probe, active = 2 or less). Settings: HeLa; probe concentrations 500 vs 50 µM.
Summary of the method: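 SILAC light and heavy living HeLa cells in PBS at room temperature were labelled with 50 µM or 500 µM of an alkyne-tagged, disulfide-linked lysine probe, with forward and reverse label swaps. Mixed lysates were clicked to biotin-azide, trypsin-digested, captured on neutravidin, DTT-released, alkylated and analysed by LC-MS/MS on a TIMS-TOF Pro. R is the filtered median high-probe/low-probe MS1 peptide ratio per lysine, then the median across forward and reverse replicates. Ratios are capped at 20.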
With “PDIA6 (lysine site: K150) (UniProt Q15084)” the “lysine labeling ratio R10:1” value was 4.08. For “ITGA4 (lysine site: K526) (UniProt P13612)”, the “lysine labeling ratio R10:1” value was 1.76 (active). In the case of “WNT5A (lysine site: K208) (UniProt P41221)”, the “lysine labeling ratio R10:1” value is reported as 2.67. “RPL5 (lysine site: K283) (UniProt P46777)” was tested, and the “lysine labeling ratio R10:1” value was 1.68 (active). In the case of “DSG2 (lysine site: K251) (UniProt Q14126)”, the “lysine labeling ratio R10:1” value is reported as 8.19. “HSPD1 (lysine site: K133) (UniProt P10809)” was tested, and the “lysine labeling ratio R10:1” value was 3.96. With “SEMA4D (lysine site: K104) (UniProt Q92854)” the “lysine labeling ratio R10:1” value was 0.575 (active). “LY6D (lysine site: K46) (UniProt Q14210)” was tested, and the “lysine labeling ratio R10:1” value was 1.33 (active). In the case of “WNT5A (lysine site: K283) (UniProt P41221)”, the “lysine labeling ratio R10:1” value is reported as 3.04. With “PPIC (lysine site: K49) (UniProt P45877)” the “lysine labeling ratio R10:1” value was 1.58 (active). “FLNA (lysine site: K1372) (UniProt P21333)” was tested, and the “lysine labeling ratio R10:1” value was 2.93. “GPI (lysine site: K366) (UniProt P06744)” was tested, and the “lysine labeling ratio R10:1” value was 2.81. For UniProt Q8N441 (lysine site: K154), the “lysine labeling ratio R10:1” value was 1.13 (active). For “NOTCH2 (lysine site: K1058) (UniProt Q04721)”, the “lysine labeling ratio R10:1” value was 1.5 (active). For “GBE1 (lysine site: K554) (UniProt Q04446)”, the “lysine labeling ratio R10:1” value was 0.937 (active). With “SEMA3C (lysine site: K431) (UniProt Q99985)” the “lysine labeling ratio R10:1” value was 2.67. “AHNAK (lysine site: K130) (UniProt Q09666)” was tested, and the “lysine labeling ratio R10:1” value was 1.37 (active). “SHMT2 (lysine site: K181) (UniProt P34897)” was tested, and the “lysine labeling ratio R10:1” value was 1.17 (active). For B2M (lysine site: K26) (UniProt P61769), the “lysine labeling ratio R10:1” value was 10.1. “NUCB1 (lysine site: K177) (UniProt Q02818)” was tested, and the “lysine labeling ratio R10:1” value was 1.71 (active). “SPTBN2 (lysine site: K1909) (UniProt O15020)” was tested, and the “lysine labeling ratio R10:1” value was 1.63 (active). For “IGF2R (lysine site: K1230) (UniProt P11717)”, the “lysine labeling ratio R10:1” value was 1.74 (active). In the case of “ROBO1 (lysine site: K304) (UniProt Q9Y6N7)”, the “lysine labeling ratio R10:1” value is reported as 3.14.
